Several values for one entry are separate records, joined by “and”; a condition that tells them apart may be missing. Equal values may be shown once. Results filed as inconclusive are left out. A call without a number means that no potency is given here. Activity calls are given as the source filed them. Unless noted, calls come from the whole dose curve.
Experiments:
[1] = target: Peroxisome proliferator-activated receptor delta (Homo sapiens) (UniProt Q03181); assay: qHTS assay for small molecule antagonists of peroxisome proliferator-activated receptor delta signaling (AID 588535; active = well fitted inhibition curve with a large enough effect in the signal ratio, with a control signal flat, not every such curve was filed as active; the % refers to the signal ratio)
Chain of Peroxisome proliferator-activated receptor delta (Homo sapiens) (Q03181 whole entry, looked up): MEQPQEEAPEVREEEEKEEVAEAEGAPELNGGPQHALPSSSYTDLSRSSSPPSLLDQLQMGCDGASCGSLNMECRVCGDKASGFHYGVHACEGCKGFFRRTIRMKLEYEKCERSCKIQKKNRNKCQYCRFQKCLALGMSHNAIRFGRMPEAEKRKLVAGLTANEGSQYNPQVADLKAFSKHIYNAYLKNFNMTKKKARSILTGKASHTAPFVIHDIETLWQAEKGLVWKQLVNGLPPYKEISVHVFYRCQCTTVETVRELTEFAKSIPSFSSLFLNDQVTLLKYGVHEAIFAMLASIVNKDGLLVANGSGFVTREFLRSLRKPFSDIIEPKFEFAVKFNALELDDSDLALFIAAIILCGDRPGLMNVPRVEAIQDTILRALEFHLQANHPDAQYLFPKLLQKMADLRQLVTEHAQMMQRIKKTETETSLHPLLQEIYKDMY
Summary of the method: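 HEK293T PPAR-delta-UAS-bla cells, 4000/well, 2% charcoal/dextran FBS; 5 h 37 C; cpd titration; 18 h 37 C; CCF4 2 h RT; FI 460/530 nm; Hill fit → IC50, efficacy.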

[2] = target: Peroxisome proliferator-activated receptor gamma (Homo sapiens) (UniProt P37231); assay: qHTS assay for small molecule agonists of peroxisome proliferator-activated receptor gamma signaling (AID 588536; active = well fitted curve in the direction sought with a large enough effect in the signal ratio, with a control signal flat, not every such curve was filed as active; the % refers to the signal ratio)
Chain of Peroxisome proliferator-activated receptor gamma (Homo sapiens) (P37231 whole entry, looked up): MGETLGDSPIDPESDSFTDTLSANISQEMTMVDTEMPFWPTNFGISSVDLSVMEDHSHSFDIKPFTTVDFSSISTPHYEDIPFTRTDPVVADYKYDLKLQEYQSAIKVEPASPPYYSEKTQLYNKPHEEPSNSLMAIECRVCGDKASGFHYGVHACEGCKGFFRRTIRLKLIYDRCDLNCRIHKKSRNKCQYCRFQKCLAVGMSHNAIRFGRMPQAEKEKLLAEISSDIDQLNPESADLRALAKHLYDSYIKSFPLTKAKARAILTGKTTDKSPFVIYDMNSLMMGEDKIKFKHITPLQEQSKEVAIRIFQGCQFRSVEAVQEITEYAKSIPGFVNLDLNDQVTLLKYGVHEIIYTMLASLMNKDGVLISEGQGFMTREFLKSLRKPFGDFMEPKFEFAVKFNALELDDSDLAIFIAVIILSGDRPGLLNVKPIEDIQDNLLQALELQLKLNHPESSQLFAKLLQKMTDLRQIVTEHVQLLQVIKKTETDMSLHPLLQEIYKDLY
Summary of the method: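 HEK293 UAS-bla reporter line, 1% charcoal/dextran FBS; titration, 16 h, 37 C; CCF4 loading 2 h RT; fluorescence 460/530 nm. Normalized to rosiglitazone 2 uM = 100%, DMSO = 0%.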

[3] = target: Vitamin D3 receptor (Homo sapiens) (UniProt P11473); assay: qHTS assay for small molecule antagonists of vitamin D receptor signaling (AID 588541);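 note: receptor activated by calcitriol during compound treatment; series mostly up to about 77 µM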
Chain of Vitamin D3 receptor (Homo sapiens) (P11473 whole entry, looked up): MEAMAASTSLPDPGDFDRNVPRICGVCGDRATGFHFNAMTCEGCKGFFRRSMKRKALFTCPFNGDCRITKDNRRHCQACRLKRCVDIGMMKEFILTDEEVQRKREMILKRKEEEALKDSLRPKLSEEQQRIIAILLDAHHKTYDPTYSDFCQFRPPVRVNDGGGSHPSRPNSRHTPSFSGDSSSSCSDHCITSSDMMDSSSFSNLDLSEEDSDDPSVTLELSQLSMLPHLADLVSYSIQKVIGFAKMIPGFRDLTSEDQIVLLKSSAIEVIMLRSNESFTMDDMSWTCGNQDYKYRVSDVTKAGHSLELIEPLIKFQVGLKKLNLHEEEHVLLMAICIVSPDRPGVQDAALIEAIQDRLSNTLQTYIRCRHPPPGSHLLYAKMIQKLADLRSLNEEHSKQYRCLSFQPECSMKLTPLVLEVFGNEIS
Text: NIH Chemical Genomics Center [NCGC]
U.S. Environmental Protection Agency [EPA]
National Institutes of Environmental Health Sciences [NIEHS]
National Toxicology Program [NTP]
The Vitamin D receptor (VDR) is a member of nuclear hormone receptor superfamily and it plays a critical role in calcium homeostasis and bone metabolism. It plays a role in inducing cell differentiation, inhibiting cell growth and in thrombogenicity. So, VDR that mediates these effects represents a pharmacological target in prevention and treatment of hyperproliferative malignancies, such as cancer and psoriasis, cardiovascular, immunological, inflammatory and renal diseases etc.
NCGC Assay Protocol Summary
Using a beta-lactamase reporter-gene under control of Vitamin D receptor (VDR) response element, a cell-based assay [GeneBLAzer (VDR -UAS-bla assay developed by Invitrogen] was used to measure VDR ligands signaling. GeneBLAzer VDR -UAS-bla HEK293T cells were used with assay medium containing 2% charcoal-stripped FBS. The assay was performed in clear bottom black Greiner 1536-well plates. Library compounds were measured for their ability to inhibit the reporter gene activity. Compounds were screened in a titration series in 1536-well format. The fluorescence intensity (405 nm excitation, 460/530 nm emission) was measured using an EnVision plate reader. Data was normalized relative to 1-alpha,25-Dihydroxy vitaminD3 control (50 nM, 100%) and DMSO only wells (basal, 0%). Concentration-response titration points for each compound were fitted to the Hill equation yielding concentrations of half-maximal inhibition (IC50) and maximal response (efficacy) values.
qHTS protocol for VDR beta-lactamase assay in antagonist mode
[Step] [Parameter] [Value] [Description]
1. Reagent; 5 uL; 2000 cells/well
2. Incubation; 37 C for 5 hrs
4. Controls (DMSO); 23 nL,
5. Agonist (Stimulator); 1uL; 1-alpha,25-Dihydroxy vitaminD3 at 50 nM and 3 nM final concentrations
6. Incubation; 37 C for 16 hrs
7. Detection reagent; 1 uL of CCF4-dye
8. Incubation; RT for 2 hrs
9. Detection; Fluorescence; Envision plate reader

[4] = target: Vitamin D3 receptor (Homo sapiens) (UniProt P11473); assay: qHTS assay for small molecule agonists of vitamin D receptor signaling (AID 588543)
Summary of the method: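 qHTS in agonist mode: compound titrations stimulate a VDR-driven β-lactamase reporter in HEK293T cells over 16 h at 37 °C. Response normalized to 50 nM 1α,25-dihydroxyvitamin D3 = 100%, DMSO = 0%; Hill fitting gives EC50 and maximal response.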

[5] = qHTS assay for small molecule agonists of retinoid X receptor alpha signaling (AID 588544); conditions: HEK293T RXRa-UAS-bla, beta-lactamase reporter, 18 h; 530 nm emission
[6] = target: Retinoic acid receptor RXR-alpha (Homo sapiens) (UniProt P19793); assay: as above
Chain of Retinoic acid receptor RXR-alpha (Homo sapiens) (P19793 whole entry, looked up): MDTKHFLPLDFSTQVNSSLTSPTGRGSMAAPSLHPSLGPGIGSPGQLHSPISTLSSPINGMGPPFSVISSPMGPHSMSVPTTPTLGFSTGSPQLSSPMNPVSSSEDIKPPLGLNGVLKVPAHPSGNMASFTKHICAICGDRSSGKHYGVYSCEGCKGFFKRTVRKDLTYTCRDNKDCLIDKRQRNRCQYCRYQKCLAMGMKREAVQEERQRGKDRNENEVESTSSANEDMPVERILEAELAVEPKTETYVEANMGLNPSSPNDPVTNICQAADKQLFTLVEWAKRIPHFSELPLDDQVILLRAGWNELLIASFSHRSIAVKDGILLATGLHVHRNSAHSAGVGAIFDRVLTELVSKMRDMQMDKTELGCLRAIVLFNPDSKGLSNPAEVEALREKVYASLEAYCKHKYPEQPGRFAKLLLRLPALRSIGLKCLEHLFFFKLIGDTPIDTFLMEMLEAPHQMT

[7] = target: Thyroid hormone receptor beta (Homo sapiens) (UniProt P10828); assay: qHTS assay for small molecule agonists of thyroid hormone receptor beta signaling (AID 588545)
Chain of Thyroid hormone receptor beta (Homo sapiens) (P10828 whole entry, looked up): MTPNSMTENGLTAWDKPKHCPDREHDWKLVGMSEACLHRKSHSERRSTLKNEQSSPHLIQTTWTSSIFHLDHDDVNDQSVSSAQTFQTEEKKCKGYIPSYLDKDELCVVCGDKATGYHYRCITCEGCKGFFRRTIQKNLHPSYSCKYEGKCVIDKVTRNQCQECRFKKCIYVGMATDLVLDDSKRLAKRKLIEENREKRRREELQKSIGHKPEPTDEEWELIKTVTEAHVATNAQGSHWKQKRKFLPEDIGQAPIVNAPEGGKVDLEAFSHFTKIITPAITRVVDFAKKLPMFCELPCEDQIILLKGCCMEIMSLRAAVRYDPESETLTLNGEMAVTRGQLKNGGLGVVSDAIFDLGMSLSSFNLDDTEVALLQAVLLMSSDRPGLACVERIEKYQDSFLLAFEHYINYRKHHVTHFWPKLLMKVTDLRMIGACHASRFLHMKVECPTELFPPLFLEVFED
Summary of the method: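 In this cell-based screen, titrated compounds act on HEK 293 cells held in medium with 2% charcoal/dextran FBS, NEAA and pyruvate for 18 hrs at 37 C. Responses are expressed relative to T3 (10 nM) as 100% and basal DMSO as 0%.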

[8] = qHTS assay for small molecule antagonists of retinoid X receptor alpha signaling (AID 588546; active = well fitted inhibition curve with a large enough effect in the signal ratio, with a control signal flat, not every such curve was filed as active; the % refers to the signal ratio; note: potency is the fitted concentration of half-maximal effect;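 for max response: cells stimulated with 9-cis-retinoic acid as agonist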); conditions: HEK293T RXRa-UAS-bla, beta-lactamase ratio, antagonist mode; measured here: W530 green channel, cytotoxicity proxy
Summary of the method: (§1)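 Beta-lactamase reporter inhibition, read as CCF4 fluorescence ratio (ex 405, em 460/530 nm) after 2 h at RT. HEK293T UAS-bla cells, 2500/well, were stimulated with 9-cis-RA at 500 or 100 nM final alongside test compound for 18 h at 37 C.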

[9] = target: Retinoic acid receptor RXR-alpha (Homo sapiens) (UniProt P19793); assay: as above; conditions: HEK293T RXRa-UAS-bla, beta-lactamase ratio, antagonist mode
Summary of the method: as §1

[10] = target: Peroxisome proliferator-activated receptor gamma (Homo sapiens) (UniProt P37231); assay: qHTS assay for small molecule antagonists of peroxisome proliferator-activated receptor gamma signaling (AID 588537; active = well fitted inhibition curve with a large enough effect in the signal ratio, with a control signal flat, not every such curve was filed as active; the % refers to the signal ratio; note: potency is the fitted concentration of half-maximal effect)
Summary of the method: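 Antagonist mode, beta-lactamase reporter in HEK293; charcoal/dextran FBS 1%; 3000 cells/well, 37 C 6-6.5 h; cpd titration + rosiglitazone 50 nM final, 16 h 37 C; CCF4, 2 h RT; 460/530 nm; Hill fit → IC50, efficacy.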

Row | SMILES | outcome [1] | outcome [2] | outcome [3] | outcome [4] | max response [5] | outcome [6] | outcome [7] | max response [8] | max response [9] | Potency [10] | Potency [9]
1 | O=C(O)CC(O)(CC(=O)O)C(=O)O | inactive | inactive | inactive | inactive | 2.81% and -9.62% and -10.5% | inactive | inactive | -2.45% and -5.52% and -2.31% | -0.99% (inactive) and 3.25% (inactive) and -0.625% (inactive) | – | –
2 | C=Cc1ccccc1 | inactive | inactive | inactive | inactive | -4.91% | inactive | – | -10.4% and -6.3% | 1.17% (inactive) and -1.22% (inactive) | inactive | –
3 | COC(C)=O | inactive | inactive | – | – | -9.31% | inactive | inactive | -2.37% | 11.4% (inactive) | – | –
4 | CC(=O)S[C@@H]1CC2=CC(=O)CC[C@]2(C)[C@H]2CC[C@@]3(C)[C@@H](CC[C@@]34CCC(=O)O4)[C@H]12 | – | – | – | – | – | – | inactive | – | – | 39.8 µM (active) | –
5 | O=S(=O)(c1ccccc1)N(CC(F)(F)F)c1ccc(C(O)(C(F)(F)F)C(F)(F)F)cc1 | inactive | – | – | – | -15.6% | inactive | inactive | -56.3% | – | – | 12.6 µM (active)
6 | CCCCCCCCCC(=O)O | inactive | – | inactive | inactive | 6.89% and 0.0203% | inactive | inactive | 6.37% and -10.5% | -2.15% (inactive) and -5.65% (inactive) | – | –
7 | CN(C)Cc1ccccc1 | inactive | inactive | inactive | – | -2.82% | inactive | inactive | -2.86% | -1.44% (inactive) | inactive | –
8 | CCCCCCCC/C=C\CCCCCCCC(=O)OC[C@@H](O)[C@H]1OC[C@H](O)[C@H]1O | inactive | inactive | inactive | inactive | -2.66% | inactive | inactive | -8.17% | -13.5% (inactive) | – | –
